This note sets out measurements from PubChem BioAssay (EPA / NIEHS).

The nature of experiment [1]: BSK_CASM3C_SRB: Viability Assessment in the BioMAP Diversity Plus: CASM3C Assay (AID 2283050).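 Note: total protein by SRB staining as cytotoxicity measure in parallel cultures; cells exposed to compound for 24 h.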 The note with it: primary human coronary artery smooth muscle cells.
Read-out in experiment [2]: Thrombomodulin, THBD (gene 7056)
The experiment in a line: BSK_CASM3C_Thrombomodulin: BioMAP Diversity Plus: CASM3C Assay for Thrombomodulin Biomarker Activity (AID 2283051).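 Note: thrombomodulin protein level measured by ELISA 24 h after dosing.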 Particulars: primary human coronary artery smooth muscle cells; actives raise or lower the signal.

Read-out in experiment [3]: Tissue Factor, F3 (gene 2152)
In words: BSK_CASM3C_TissueFactor: BioMAP Diversity Plus: CASM3C Assay for Tissue Factor Biomarker Activity (AID 2283052).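 Note: cell surface tissue factor protein level read by ELISA.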 Particulars: primary human coronary artery smooth muscle cells; actives raise or lower the signal.

Read-out in experiment [4]: Interferon-gamma inducible Protein 10 (IP10), CXCL10 (gene 3627)
The experiment in a line: BSK_hDFCGF_IP10: BioMAP Diversity Plus: hDFCGF Assay for Interferon-gamma inducible Protein 10 (IP10) Biomarker Activity (AID 2283053). Particulars: primary human foreskin fibroblasts; actives raise or lower the signal. Summed up:
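IP-10 levels, quantified by ELISA, are taken from human foreskin fibroblast cultures 24 h after chemical treatment, with DMSO serving as negative control and baseline for bidirectional analysis.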

Read-out in experiment [5]: Urokinase-type plasminogen activator receptor (uPAR), PLAUR (gene 5329)
In words: BSK_CASM3C_uPAR: BioMAP Diversity Plus: CASM3C Assay for Urokinase-type plasminogen activator receptor (uPAR) Biomarker Activity (AID 2283054).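 Note: cell-surface uPAR protein level quantified by ELISA.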 The note with it: primary human coronary artery smooth muscle cells; actives raise or lower the signal.

Read-out in experiment [6]: Vascular cell adhesion molecule 1 (VCAM1), VCAM1 (gene 7412)
The experiment in a line: BSK_CASM3C_VCAM1: BioMAP Diversity Plus: CASM3C Assay for Vascular cell adhesion molecule 1 (VCAM1) Biomarker Activity (AID 2283055).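 Note: VCAM-1 protein level quantified by ELISA on the cells.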 Particulars: primary human coronary artery smooth muscle cells; actives raise or lower the signal.

Read-out in experiment [7]: Collagen III, COL3A1 (gene 1281)
The experiment in a line: BSK_hDFCGF_CollagenIII: BioMAP Diversity Plus: hDFCGF Assay for Collagen III Biomarker Activity (AID 2283056). Particulars: primary human foreskin fibroblasts; actives raise or lower the signal. The method in brief: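 Response relative to DMSO, fitted in both directions, reflects ELISA-measured collagen III in human primary skin fibroblasts 24 h after compound addition.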

Read-out in experiment [8]: Epidermal growth factor receptor (EGFR), EGFR (gene 1956)
The experiment in a line: BSK_hDFCGF_EGFR: BioMAP Diversity Plus: hDFCGF Assay for Epidermal growth factor receptor (EGFR) Biomarker Activity (AID 2283057). The note with it: primary human foreskin fibroblasts; actives raise or lower the signal. Summed up: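 Measured by ELISA: EGFR levels on primary human foreskin fibroblasts 24 h after chemical treatment, analysed relative to DMSO with bidirectional fitting.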

Read-out in experiment [9]: Interleukin-8 (IL8), CXCL8 (gene 3576)
In words: BSK_hDFCGF_IL8: BioMAP Diversity Plus: hDFCGF Assay for Interleukin-8 (IL8) Biomarker Activity (AID 2283058). The note with it: primary human foreskin fibroblasts; actives raise or lower the signal. The method in brief: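 Fibroblast monolayers (human foreskin, hDFCGF) received test chemical for 24 h before ELISA detection of IL-8; either increases or decreases relative to DMSO count as activity.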

The nature of experiment [10]: BSK_hDFCGF_Proliferation: Cell Proliferation Assessment in the BioMAP Diversity Plus: hDFCGF Assay (AID 2283059).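 Note: curves fitted for both rise and fall of signal versus DMSO baseline.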 The note with it: primary human foreskin fibroblasts. Summed up:
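This proliferation readout used SRB total-protein staining of human foreskin fibroblasts […], normalized to DMSO with bidirectional curve fitting.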

Some structures have more than one record in an assay (separate samples or runs), and their calls can disagree. The source made the active and inactive calls. Rule for the calls: active = hit-call score of the fitted dose curve at least 0.9, where 1 is the maximum; inactive = score below 0.9.

For `N#CN=C1SCCN1Cc1ccc(Cl)nc1`, the outcome in experiment [1], in experiment [2], in experiment [3], in experiment [4], in experiment [5] and in experiment [6] was inactive. Also, the result in experiment [7], in [8], in experiment [9] and in [10] was inactive.
A word on the AC50: it is the concentration giving half of the maximal activity seen. Take `CC1(C)C(C(=O)OC(C#N)c2cccc(Oc3ccccc3)c2)C1(C)C` (stereo unspecified): the result in experiment [1], in experiment [3], in experiment [4], in [5], in [6] and in experiment [7] was inactive. The outcome in [8] and in [9] was inactive. Also, the AC50 in experiment [2] is 16 µM (active); in experiment [10] it was 8.2 µM (active).
As for `CS(=O)(=O)c1ccc(C(=O)C2C(=O)CCCC2=O)c([N+](=O)[O-])c1`, the outcome in [1], in experiment [2], in experiment [3], in experiment [4], in experiment [5] and in experiment [6] was inactive. In addition, the outcome in experiment [7], in [8], in experiment [9] and in [10] was inactive.
For `CCCCC(O)(Cn1cncn1)c1ccc(Cl)cc1Cl` (stereo unspecified), the outcome in experiment [1], in [2], in experiment [3], in experiment [5], in experiment [6] and in experiment [8] was inactive. The result in experiment [9] was inactive. Also, the AC50 in [4] was 32.9 µM (active); in [7], 29.9 µM (active); in experiment [10], 22.9 µM (active).
As for `Nc1c(Cl)c(Cl)nc(C(=O)O)c1Cl`, the result in experiment [1], in experiment [2], in experiment [3], in [4], in [5] and in [6] was inactive. Moreover, the result in experiment [7], in [8], in experiment [9] and in experiment [10] was inactive.
As to `Nc1cnn(-c2ccccc2)c(=O)c1Cl`, the result in experiment [1], in [2], in [3], in [4], in [5] and in [6] was inactive. The outcome in experiment [7], in experiment [8], in [9] and in [10] was inactive.
For `N#Cc1c(Cl)cccc1Cl`, the result in [1], in experiment [2], in experiment [3], in experiment [4], in experiment [5] and in experiment [6] was inactive. The outcome in experiment [7], in [8], in [9] and in experiment [10] was inactive.
Regarding `Clc1cccc(C(Cl)(Cl)Cl)n1`, the outcome in experiment [1], in [2], in experiment [3], in experiment [5], in experiment [6] and in experiment [7] was inactive. For the same compound, the outcome in experiment [8], in experiment [9] and in experiment [10] was inactive. The AC50 in experiment [4] is 29.8 µM (active).
On to `CCOC(=O)C(C)OC(=O)c1cc(Oc2ccc(C(F)(F)F)cc2Cl)ccc1[N+](=O)[O-]` (stereo unspecified), for which the outcome in experiment [1], in [2], in experiment [3], in [4], in [5] and in [6] was inactive. Further, the result in experiment [8], in [9] and in [10] was inactive. Besides, in [7], the AC50 is 6.41 µM (active).
On to `COCC(C)N(C(=O)CCl)c1c(C)csc1C` (stereo unspecified), for which the result in experiment [1], in experiment [2], in experiment [3], in [4], in experiment [5] and in experiment [6] was inactive. In addition, the result in experiment [7], in experiment [8], in [9] and in experiment [10] was inactive. For the same compound, the concentration at half-maximal activity (AC50) in [10] is 14.3 µM (active).
For `CCOc1cc(C(C)(C)C)ccc1C1COC(c2c(F)cccc2F)=N1` (stereo unspecified), the AC50 is 25 µM (active) in experiment [1]; 22.8 µM (active) in [2]; 20 µM (active) in [4]; 5.08 µM (active) in [5]; 5.45 µM (active) in experiment [7]; 11.8 µM (active) in [8]. Moreover, the values for the half-maximal activity concentration (AC50) in [9] and in experiment [10] were 20.4 µM (active) and 6.95 µM (active), respectively. The outcome in experiment [3] and in experiment [6] was inactive.
Turning to `COc1cc(OC)nc(NC(=O)NS(=O)(=O)c2ncccc2OCC(F)(F)F)n1`, the result in experiment [1], in [2], in experiment [3], in experiment [4], in experiment [5] and in [6] was inactive. Further, the result in [7], in experiment [8], in experiment [9] and in experiment [10] was inactive.
On to `CC(C)=CC1C(C(=O)OCc2coc(Cc3ccccc3)c2)C1(C)C` (stereo unspecified), for which the outcome in experiment [1], in [3], in [5], in experiment [6], in experiment [8] and in experiment [9] was inactive. Further, the concentration at half-maximal activity (AC50) was 20 µM (active) in experiment [2], 3.97 µM (active) in experiment [4], 12.2 µM (active) in experiment [7] and 15 µM (active) in experiment [10].
`CNC(=O)N(C)c1nnc(C(C)(C)C)s1`: the outcome in [1], in experiment [2], in experiment [3], in experiment [4], in [5] and in [6] was inactive. The result in [7], in experiment [8], in experiment [9] and in experiment [10] was inactive.
Regarding `Cn1c(-c2ccccc2)cc(-c2ccccc2)[n+]1C`, the result in experiment [1], in experiment [2], in experiment [3], in experiment [4], in [5] and in experiment [6] was inactive. The result in experiment [8] and in experiment [9] was inactive. The AC50 was 10.1 µM (active) in [7] and 5.37 µM (active) in experiment [10].
Turning to `CC(C)Oc1cccc(NC(=O)c2ccccc2C(F)(F)F)c1`, the outcome in experiment [1], in [2], in experiment [3], in experiment [4], in experiment [5] and in experiment [6] was inactive. The result in [7], in experiment [8] and in experiment [9] was inactive. In addition, the half-maximal activity concentration (AC50) in experiment [10] is 27.5 µM (active).
As to `Cc1cnc(C2=NC(C)(C(C)C)C(=O)N2)c(C(=O)O)c1` (stereo unspecified), the result in experiment [1], in experiment [2], in experiment [3], in experiment [4], in experiment [5] and in [6] was inactive. In addition, the result in experiment [7], in experiment [8], in [9] and in experiment [10] was inactive.
On to `CCNP(=S)(OC)O/C(C)=C/C(=O)OC(C)C` (stereo unspecified), for which the result in experiment [1], in experiment [2], in experiment [3], in experiment [4], in experiment [5] and in experiment [6] was inactive. The outcome in experiment [7], in [8], in experiment [9] and in experiment [10] was inactive.
